For 47 molecules, max activity results are on record in PubChem BioAssay AID1259418 (Broad Institute, 2018).

The campaign covered roughly 3,400 compounds. About 840 (25%) were called active. About 11% were inconclusive and are not listed. These entries were drawn from the full list. Results with a measured potency or affinity are listed apart. Values without a mark were called inactive.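 The calls were made as follows: active = fitted half-maximal concentration of signal decrease at or below twice the sample's top tested concentration; inconclusive = flat curve between -70 and -30 percent, or poor fit; inactive = flat within 30 percent, signal rise, or potency above limit.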

A short description of the experiment: T. gondii growth inhibition with IFN-gamma, dose response, cell-based, ME49Luc, HeLa, luciferase, 72 h (AID 1259418). Particulars: T. gondii ME49Luc in IFN-y HeLa, stronger effect = lower value, -100% = high-dose IFN-γ control wells; at 19.5 µM unless noted.
On to `COc1ccc(Cl)cc1NC(=O)Nc1ccc(-c2nc(-c3ccccc3)co2)cc1`, for which the max activity was -16.1% [at 0.68 µM]. On to `COc1ccc(CNC(=O)CC2N=C3c4ccccc4N=C(SCc4ccccc4Cl)N3C2=O)cc1` (configuration not stated), for which the max activity is 18.1% [at 0.68 µM].

Turning to `COc1ccccc1CNC(=O)CC1N=C2c3ccccc3N=C(SCc3cc(=O)n4ccccc4n3)N2C1=O` (configuration not stated), the max activity is 17.5% [at 0.16 µM].

Consider `COc1ccccc1CNC(=O)CCC1N=C2c3ccccc3N=C(SCc3ccccc3Cl)N2C1=O` (configuration not stated), for which the max activity was -11% [at 0.35 µM]. To `O=C(CCC1N=C2c3ccccc3N=C(SCc3ccccc3Cl)N2C1=O)NCc1cccs1` (configuration not stated) belongs 20.4% [at 5 µM]. Regarding `COc1ccc(CNC(=O)CC2N=C3c4ccccc4N=C(SCc4cc(=O)n5cc(Cl)ccc5n4)N3C2=O)cc1` (configuration not stated), the max activity is -22.2%.

`COc1ccccc1CNC(=O)CC1N=C2c3ccccc3N=C(SCc3ccc(Cl)cc3)N2C1=O` (configuration not stated): the max activity is 28% [at 5 µM].

As to `COc1ccccc1CNC(=O)CCC1N=C2c3ccccc3N=C(SCc3ccccc3F)N2C1=O` (configuration not stated), the max activity was 8.88%. With `O=C(CCC1N=C2c3ccccc3N=C(SCc3ccccc3F)N2C1=O)NCc1ccco1` (configuration not stated), the max activity was 61.5% [at 10 µM]. As for `COc1ccc(CNC(=O)CCC2N=C3c4ccccc4N=C(SCc4ccccc4Cl)N3C2=O)cc1` (configuration not stated), the max activity was -10.1% [at 0.16 µM]. To `Cc1nc(OCC(=O)Nc2cc(Cl)ccc2C)c2ccccc2n1` belongs 25.9% [at 0.16 µM]. In the case of `CCOC(=O)C1CCCN(c2nc(-c3ccc(OC)cc3)nc3ccccc23)C1` (configuration not stated), the max activity is -19.8% [at 0.16 µM]. Take `O=C(CC1N=C2c3ccccc3N=C(SCc3ccccc3F)N2C1=O)NCc1ccc(F)cc1` (configuration not stated): the max activity is 15.6% [at 0.68 µM]. Next, `CCOC(=O)CSC1=Nc2ccccc2C2=NC(CC(=O)NCc3cccs3)C(=O)N12` (configuration not stated): 29.5%; `O=C(CC1N=C2c3ccccc3N=C(SCc3ccccc3F)N2C1=O)NCc1ccccc1` (configuration not stated): 8.54% [at 0.16 µM]; `N#CCSC1=Nc2ccccc2C2=NC(CCC(=O)NCc3cccs3)C(=O)N12` (configuration not stated): 19.3% [at 1.35 µM]. To `Cc1ccc(-c2coc(-c3ccc(NC(=O)NCCc4ccccc4)cc3)n2)cc1` belongs 19.3% [at 2.6 µM]; to `Clc1ccc(-c2nc(NC3CCCCCC3)c3ccccc3n2)cc1`, 14.3% [at 10 µM]. Regarding `COc1ccc(-c2nc(NC3CCCCCC3)c3ccccc3n2)cc1`, the max activity was 19.2% [at 0.16 µM]. `Clc1ccc(-c2nc(NC3CCCCC3)c3ccccc3n2)cc1`: the max activity was 16.4%. Next, `COc1ccc(-c2nc(Nc3ccccc3F)c3ccccc3n2)cc1`: 11.7%.

For `COc1ccc(-c2nc(Nc3cc(OC)cc(OC)c3)c3ccccc3n2)cc1`, the max activity was 19% [at 5 µM]. Next, `COc1ccc(-c2nc(NC3CCCCC3)c3ccccc3n2)cc1`: -27.2% [at 5 µM]; `COc1ccc(-c2nc(Nc3ccc(Cl)cc3C)c3ccccc3n2)cc1`: -19.8% [at 10 µM]. On to `Cc1cnc(N2CC[C@H]3CN(CC(=O)N(C)C)S(=O)(=O)[C@@H]3CC2)nc1`, for which the max activity was 21.5%. Next, `O=C(CCc1ccc2nc(-c3ccccc3)[nH]c2c1)N1CCC(N2CCCCC2)CC1`: 57.7%; `c1ccc(-n2ncc3c(NC4CCCCCCCCCCC4)ncnc32)cc1`: 53.5% [at 10 µM]; `Cc1nc(-c2ccc(F)cc2)sc1-c1ccc(SCCN2CCCCC2)nn1`: 10.2% [at 0.16 µM]. For `Cc1ccc(Cn2c(=O)c3nn(C)cc3n3c(=O)n(Cc4nc(-c5cccc(C)c5)oc4C)nc23)cc1`, the max activity was 8.72% [at 10 µM]. In the case of `COc1ccc(-c2nc(N3CCN(c4cc(C)ccc4C)CC3)c3ccccc3n2)cc1`, the max activity is 11.7% [at 0.68 µM]. On to `O=C(CC1N=C2c3ccccc3N=C(SCc3ccccc3Cl)N2C1=O)NC1CCCCC1` (configuration not stated), for which the max activity was 14%.

For `O=C(CC1N=C2c3ccccc3N=C(SCc3cccc(Cl)c3)N2C1=O)NC1CCCCC1` (configuration not stated), the max activity is -15.8% [at 0.16 µM].

As for `O=C(CCC1N=C2c3ccccc3N=C(SCc3ccccc3F)N2C1=O)NC1CCCCC1` (configuration not stated), the max activity is 96.1%. Next, `Cc1ccc(CSC2=Nc3ccccc3C3=NC(CC(=O)NC4CCCCC4)C(=O)N23)cc1` (configuration not stated): 39.6%; `Cc1cccc(C(=O)N2CCC3(CC2)Nc2ccc(Cl)cc2-n2cccc23)c1`: 5.23%. As for `COc1ccc(OC)c(NC(=O)Nc2ccc(-c3nc(-c4ccccc4)co3)cc2)c1`, the max activity is 13.4% [at 0.68 µM]. Next, `COc1ccc(-c2nc(Nc3cccc(C(F)(F)F)c3)c3ccccc3n2)cc1`: -7.84% [at 5 µM]; `N#C[C@@H]1[C@@H](c2ccc(-c3cccnc3)cc2)[C@H](CO)N1C(=O)Nc1ccc(F)cc1`: 48.3% [at 10 µM]. To `CCOc1cccc(-c2noc(-c3nnn(Cc4nc(-c5ccc(C)cc5)oc4C)c3C)n2)c1` belongs -11.7% [at 0.68 µM]; to `CN1C(=O)CCc2cc(NC(=O)c3cnccn3)ccc21`, 158% [at 10 µM].

Consider `COc1ccc(-c2nc(Nc3cc(Cl)ccc3OC)c3ccccc3n2)cc1`, for which the max activity is 12.5% [at 0.68 µM]. In the case of `Cc1ccc2c(c1)cc(S(=O)(=O)c1ccccc1)c(=O)n2CC(=O)NCC1CCCO1` (configuration not stated), the max activity is -10.7% [at 10 µM]. Next, `CCOc1ccccc1NC(=O)N1CCN(Cc2nc(-c3ccc(C)cc3)oc2C)CC1`: -15.8%; `COc1ccc(OC)c(CNc2nc(-c3ccc(Cl)cc3)nc3ccccc23)c1`: 14.3%. Next, `N#C[C@H]1[C@@H](c2ccc(-c3cccc(F)c3)cc2)[C@@H](CO)N1C(=O)NC1CCCC1`: 14.8% [at 2.6 µM]; `N#C[C@@H]1[C@@H](c2ccc(-c3cccc(F)c3)cc2)[C@H](CO)N1C(=O)NC1CCCC1`: 20.3% [at 10 µM]. Regarding `Cc1nc(-c2ccc(F)cc2)sc1-c1ccc(SCc2ccccc2)nn1`, the max activity was 20.5% [at 10 µM].
